Assay outcomes as filed in PubChem BioAssay.
An excerpt weighted towards active compounds, which were near 0.93% of everything screened.
Phagocytosis inh = macrophage phagocytosis inhibition; 0.07% of 110,000 active; J774A.1 macrophage IgG-bead phagocytosis, imaging; inhibition, % at 5 µM;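 active means inhibition above the mean of the plate negative controls plus 5 SD, cut at about 13% in these data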;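 further: phagocytic index as fraction of beads internalized from green versus red external bead signal; plate controls were DMSO negative control for no effect and cytochalasin-D positive control for full effect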
IL1B NFkB inh = blocks IL-1B driven NFkB nuclear translocation in HUVEC cells; inhibition, % at 2 µM; AID 796; 0.43% of 94,000 active; HUVEC IL-1B NFkB p65 nuclear translocation imaging;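 active means inhibition above about 30% together with a positive call from visual inspection of the well image, limit read from the data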;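 further: nuclear over cytoplasmic p65 intensity ratio measured by imaging; 0% = IL-1B stimulated DMSO wells and 100% = unstimulated DMSO wells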
NFkB transloc pot = enhances IL-1B driven NFkB nuclear translocation; AID 819; 0.3% of 94,000 active; activation, % at 2 µM; HUVEC IL-1B NFkB p65 nuclear translocation imaging;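 active means activation above 40%, about the mean plus 3 SD, also judged a hit on visual image review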;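 further: percent activation is computed from the nuclear over cytoplasmic p65 intensity ratio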
HUVEC tox TNFa = toxic to HUVEC cells under TNF alpha stimulation | 0.17% of 93,000 active | HUVEC TNFalpha-stimulated, Hoechst cell count, imaging | cell count reduction, % at 2 µM | AID 848;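 active means cell count reduction exceeding the screen mean by over 5 SD, scaled to untreated wells per plate, cut at about 78% in these data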;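 further: cells counted after 24 h of TNF alpha exposure following the 1 h pretreatment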
HUVEC tox IL1B = HUVEC cytotoxicity counter-screen, IL-1B stimulated. 0.41% of 94,000 active. HUVEC cell count loss, Hoechst imaging. cell count reduction, % at 2 µM;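 active means cell count reduction more than 3 SD above the screen-wide mean, cut at about 70% in these data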;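 further: normalized per plate to untreated control cells as the no-loss baseline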
Starred values were filed as active, the others as inactive; x = no result given; [ ] = remark or other dose.

SMILES | Phagocytosis inh | IL1B NFkB inh | NFkB transloc pot | HUVEC tox TNFa | HUVEC tox IL1B
CCOC(=O)/C(C#N)=C1\CCCN1CC(N)=S | 0.5 | x | x | x | x
Cn1c(-c2ccccc2)c[n+]2c1-c1ccccc1C2 | -4.0 | x | x | x | x
O=C(c1cc2c(s1)-c1ccccc1S(=O)(=O)C2)N1CCN(Cc2ccccc2)CC1 | 0.1 | -14.9 | 14.9 | -20.9 | 2.4
COc1cccc(N2CCN(c3c4c(nc5ncnn35)CCC4)CC2)c1 | 2.5 | 30.2* | -30.2 | 20.8 | 36.4
CCc1ccc(CN(C)CC(=O)Nc2sccc2C#N)cc1 | -3.1 | x | x | x | x
O=c1[nH]c2ccc(Cl)cc2c(-c2ccccc2)c1N1CCOCC1 | 0.7 | x | x | x | x
O=C(Nc1cccc(C(=O)N2CCCCCC2)c1)c1ccco1 | 1.5 | 14.4 | -14.4 | 9.5 | 72.2*
COC(=O)c1nn(-c2ccccc2)c(Cl)c1/C=N/OCc1ccc(C)cc1 | x | 2.7 | -2.7 | -2.0 | 22.4
c1ccc(N2CCN(c3c4c(nc5ncnn35)CCC4)CC2)cc1 | -1.4 | -27.8 | 27.8 | -30.6 | 1.7
COc1ccc(Cl)cc1N1C(=O)/C(=C\c2sccc2C)N=C1SCC(=O)NC1CC1 | 0.9 | 4.6 | -4.6 | 0.5 | 16.9
Cc1cc(Cl)cc(Br)c1OCCCCn1cncn1 | 2.7 | -0.5 | 0.5 | 9.3 | 32.1
COc1cccc(Cn2c(NCC(C)C)nc3c2c(=O)n(C)c(=O)n3C)c1 | x | -26.8 | 26.8 | -2.0 | 73.5*
COc1ccc(-c2cc(=O)[nH]c(NCc3ccccc3)n2)cc1 | 0.2 | -26.3 | 26.3 | 99.3* | -11.3
Cc1ccc(NC2=NC3(CCCCC3)N=C(N)N2)c(C)c1 | 0.2 | 96.9* | -96.9 | 1.9 | 40.6
CCOCc1cn(CC(=O)c2ccc(Cl)cc2)c(C)nc1=N | -0.1 | 5.2 | -5.2 | -1.7 | 81.4*
Cc1ccc(CNC(=O)c2ccc(CNc3c(N4CCCC4)c(=O)c3=O)cc2)cc1 | -0.2 | -41.1 | 41.1* | -15.8 | -0.3
O=C(COC(=O)C1CC2C=CC1C2)Nc1cccc(S(=O)(=O)N2CCCCCC2)c1 (stereo not given) | -2.8 | x | x | x | x
NC(=O)N1CCN(C(=O)c2ccco2)CC1 | 0.3 | 31.3* | -31.3 | -6.8 | 84.3*
O=C(CCN1CCc2ccccc2C(c2ccccc2)C1)c1ccc2c(c1)OCCO2 (stereo not given) | 0.1 | 33.6* | -33.6 | 5.5 | -117.1
O=C1c2cccc3c(Nc4ccccc4Cl)c([N+](=O)[O-])cc(c23)C(=O)N1CCO | -1.7 | 0.9 | -0.9 | -16.6 | -59.0
O=C(Nc1cc(S(=O)(=O)N2CCOCC2)ccc1Cl)C(=O)c1c(-c2ccccc2)cc2ccccn12 | x | 3.1 | -3.1 | x | -13.0
O=C(Nc1ccccc1)/C(=C/c1ccc2c(c1)OCO2)NC(=O)c1ccco1 | -8.7 | x | x | x | x
CCCOC(=S)Nc1ccccc1 | 0.2 | 2.2 | -2.2 | -10.1 | -5.7
CC1CCCN(c2nc3ccsc3c(=O)s2)C1 (stereo not given) | 0.4 | -8.0 | 8.0 | 91.4* | -7.4
COc1ccc(-c2cc(C(F)(F)F)nc(NCc3ccco3)n2)cc1OC | x | -7.0 | 7.0 | -35.7 | -20.2
SMILES | Phagocytosis inh | IL1B NFkB inh | NFkB transloc pot | HUVEC tox TNFa | HUVEC tox IL1B
Fc1ccc(/C=N/NC(=S)Nc2ccc(Cl)cc2)cc1F | -7.7 | x | x | x | x
CCOc1cc(CNCc2ccncc2)cc(Cl)c1OC | -2.4 | x | x | x | x
O=C(COC(=O)C12CC3CC(CC(C3)C1)C2)NCCc1ccccc1 | 0.4 | 14.9 | -14.9 | 11.7 | 0.0
CCn1c(SCC(=O)Nc2ncc(C(F)(F)F)cc2Cl)nnc1-c1ccccc1 | -2.0 | x | x | x | x
CCCNC(=S)Nc1ccc(Br)cc1 | -2.8 | -8.4 | 8.4 | -27.9 | 91.9*
COC(=O)C1=C(CSc2nc3ccccc3s2)NC(=O)NC1c1ccc(F)cc1 (stereo not given) | -2.3 | x | x | x | x
CCOC(=O)C(Cc1ccccc1)NC(C)=O (stereo not given) | -2.4 | 15.7 | -15.7 | -3.7 | 92.4*
Cc1nc(NC(=O)C23CC4CC(CC(C4)C2)C3)sc1Cc1ccc2c(c1)OCO2 | -13.7 | x | x | x | x
Cn1cc(S(=O)(=O)N2CCN(c3cccc(C(F)(F)F)c3)CC2)c(=O)n(C)c1=O | 0.2 | 56.4* | -56.4 | -12.9 | -5.6
CCCOC(=O)c1ccc(NC(=O)Oc2ccccc2)cc1 | x | 11.8 | -11.8 | 100.0* | -25.6
O=C(c1cccc(C(F)(F)F)c1)N1CCOC12CCN(c1ncc(C(F)(F)F)cc1Cl)CC2 | 1.7 | 33.4* | -33.4 | -10.7 | -14.7
COc1ccc2c(c1)C1(Nc3ccccc3-c3nc4ccccc4n31)C(=O)N2 (stereo not given) | 0.5 | 16.0 | -16.0 | 2.9 | 70.9*
CCOc1cc(N2CCOCC2)c(OCC)cc1NC(=O)Cc1cccc2ccccc12 | 2.4 | -62.8 | 62.8* | -12.0 | 19.7
COc1ccc2c(c1)C1(Nc3ccccc3-c3nc4ccccc4n31)C(=O)N2C (stereo not given) | x | 7.1 | -7.1 | -4.5 | 5.3
COc1ccc(NC(=O)c2nc3ccccc3s2)cc1 | -2.2 | x | x | x | x
Cc1cc(C)c2nc(SCC(=O)N3CC(=O)Nc4ccccc43)c(C#N)cc2c1 | x | 13.2 | -13.2 | 89.1* | 54.3
COc1ccc(-n2nc(C(=O)Nc3nc4ccc(OC)cc4s3)c3ccccc3c2=O)c(OC)c1 | -4.7 | x | x | x | x
Cc1ccccc1NC(=O)CN(c1ccc(F)cc1)S(C)(=O)=O | 0.7 | -23.2 | 23.2 | -12.1 | -26.3
CC12C=CC3(O1)C(C(=O)N(c1cccnc1)C3C(=O)NC1CCCCC1)C2C(=O)Nc1ccccc1 (stereo not given) | -2.4 | 31.2* | -31.2 | -23.6 | -31.3
Cc1ccc(C(=O)N2CCN(c3ccc(Cl)cc3)CC2)cc1 | -1.6 | 15.8 | -15.8 | -10.9 | 88.1*
C#CC(=O)N(c1cc(OC)ccc1OC)C(C(=O)NC1CCCC1)c1cccs1 (stereo not given) | 72.6* | -9.2 | 9.2 | 15.4 | 43.2
C=CCSc1nnc2c(n1)OC=Nc1ccccc1-2 | 0.0 | 30.3* | -30.2 | -16.4 | 90.8*
CCN1CCN(C(=O)Nc2ccccc2OC)CC1 | x | 4.5 | -4.5 | 1.2 | 92.1*
CCN(CC)C(=O)Cn1cnc2sc(C(=O)Nc3cc(OC)c(OC)c(OC)c3)c(C)c2c1=O | 1.6 | -42.1 | 42.1* | -16.7 | -78.8
COc1cccc(C(=O)NC2CCN(CC(=O)NCc3ccccc3OC)CC2)c1 | -1.7 | 0.7 | -0.7 | -4.6 | -16.1
SMILES | Phagocytosis inh | IL1B NFkB inh | NFkB transloc pot | HUVEC tox TNFa | HUVEC tox IL1B
CC(C)C(=O)Nc1nnc(CSCc2ccccc2F)s1 | -0.6 | 54.2* | -54.2 | 4.9 | -6.0
Cc1noc(C)c1S(=O)(=O)N1CCCCC1 | x | 8.5 | -8.5 | -14.1 | -1.9
Cc1cc(C)c2nc(C(F)(F)F)nc(NCCCN3CCCC3=O)c2c1 | 1.2 | 30.9* | -30.9 | 7.0 | 0.0
Cc1ccc(C)c(NC2=NC3(CCCCC3)N=C(N)N2)c1 | x | 3.0 | -3.0 | x | -41.4
O=C(CSCc1ccc(Br)cc1)N1CCOCC1 | 8.2 | -42.0 | 42.0* | -0.4 | -15.9
O=S(=O)(C/C(=C/CO)S(=O)(=O)c1ccccc1)c1ccccc1 | 3.7 | 50.6* | -50.6 | 30.2 | 3.3
CNC(=O)CCCc1nc(-c2ccccc2Cl)no1 | -0.4 | -65.2 | 65.2* | -48.9 | 4.4
